# Measurements: the supplement of paper PMC10037445
# “And” between values parts separate entries of the source, which are not always exact repeats. Identical values can stand only once. Whole data set: some 2,900 compounds, median “NF-kB SEAP reporter activity, fold change vs agonist alone” near 0.99, cut for the highest 2% near 2.6. The full list was thinned out, with the highest values kept by preference.
# What was measured:
# RAW-Dual [1] = test: NF-kB SEAP reporter activity, fold change vs agonist alone; cytotoxicity flag (confluency mask): not cytotoxic; higher = enhanced NF-kB activity
# Outline: (§1)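 Reporter activity is given as fold change relative to agonist-alone wells. To measure it, 50 nL of library stock was pin-tooled onto RAW-Dual macrophages (50,000 cells/well, DMEM, 384-well plates), a PRR agonist followed 1 h later, and cells stayed at 37 °C, 5% CO2. Twenty hours on, supernatant was assayed for IRF (QuantiLuc luminescence) and NF-κB (QuantiBlue, 620 nm absorbance), and wells under 70% of agonist-control IncuCyte confluency in both mask sets were marked cytotoxic.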
# RAW-Dual [2] = test: NF-kB SEAP reporter activity, fold change vs agonist alone; higher = enhanced NF-kB activity; conditions: cytotoxicity flag (confluency mask): not cytotoxic
# Outline: as §1
# [3] = agonist: ODN 1826 (TLR9) 0.5 ug/mL
# [4] = agonist: Pam2CSK4 (TLR2/6) 0.1 ug/mL
# [5] = agonist: Pam3CSK4 (TLR2/1) 0.1 ug/mL
# [6] = library stock concentration (final ~1000-fold dilution): 10 mM, agonist: Imiquimod (TLR7) […]
# [7] = library stock concentration (final ~1000-fold dilution): 10 mM, agonist: MPLA (TLR4) […]
compound,measurement,setting,value
Cc1cc2c(C(=O)NCC(C)c3ccccc3)c(O)c(O)cc2c(O)c1-c1c(C)cc2c(C(=O)NCC(C)c3ccccc3)c(O)c(O)cc2c1O (stereo unspecified) (library stock concentration (final ~1000-fold dilution): 10 mM),NF-kB SEAP reporter activity,RAW-Dual [1]; agonist: LPS (TLR4) 0.1 ug/mL,4.28
same,NF-kB SEAP reporter activity,RAW-Dual [1]; [3],2.93
same,NF-kB SEAP reporter activity,RAW-Dual [1]; [4],0.803
same,NF-kB SEAP reporter activity,RAW-Dual [1]; [5],1.62
Cc1cc2c(C(=O)NCC(C)c3ccccc3)c(O)c(O)cc2c(O)c1-c1c(C)cc2c(C(=O)NCC(C)c3ccccc3)c(O)c(O)cc2c1O (stereo unspecified),NF-kB SEAP reporter activity,RAW-Dual [2]; [6],1.84
same,NF-kB SEAP reporter activity,RAW-Dual [2]; [7],2.27
N=C(N)Nc1nc(CSCCC(=N)NS(N)(=O)=O)cs1 (library stock concentration (final ~1000-fold dilution): 10 mM),NF-kB SEAP reporter activity,RAW-Dual [1]; agonist: LPS (TLR4) 0.1 ug/mL,1.03
same,NF-kB SEAP reporter activity,RAW-Dual [1]; [3],1.06
same,NF-kB SEAP reporter activity,RAW-Dual [1]; [4],1.25
same,NF-kB SEAP reporter activity,RAW-Dual [1]; [5],1.09
N=C(N)Nc1nc(CSCCC(=N)NS(N)(=O)=O)cs1,NF-kB SEAP reporter activity,RAW-Dual [2]; [6],0.918
same,NF-kB SEAP reporter activity,RAW-Dual [2]; [7],1
CN1CCCC1CCOC(C)(c1ccccc1)c1ccc(Cl)cc1.O=C(O)/C=C/C(=O)O (stereo unspecified),NF-kB SEAP reporter activity,RAW-Dual [2]; [6],1.7
same,NF-kB SEAP reporter activity,RAW-Dual [2]; [7],0.942
CN1CCCC1CCOC(C)(c1ccccc1)c1ccc(Cl)cc1.O=C(O)/C=C/C(=O)O (stereo unspecified) (library stock concentration (final ~1000-fold dilution): 10 mM),NF-kB SEAP reporter activity,RAW-Dual [1]; agonist: LPS (TLR4) 0.1 ug/mL,1.32
same,NF-kB SEAP reporter activity,RAW-Dual [1]; [3],0.754
same,NF-kB SEAP reporter activity,RAW-Dual [1]; [4],0.873
same,NF-kB SEAP reporter activity,RAW-Dual [1]; [5],0.64
O=C(O)CCCN1CCC(OC(c2ccc(Cl)cc2)c2ccccn2)CC1.O=S(=O)(O)c1ccccc1 (stereo unspecified) (library stock concentration (final ~1000-fold dilution): 10 mM),NF-kB SEAP reporter activity,RAW-Dual [1]; agonist: LPS (TLR4) 0.1 ug/mL,1.04
same,NF-kB SEAP reporter activity,RAW-Dual [1]; [3],1.06
same,NF-kB SEAP reporter activity,RAW-Dual [1]; [4],1.01
same,NF-kB SEAP reporter activity,RAW-Dual [1]; [5],1.17
O=C(O)CCCN1CCC(OC(c2ccc(Cl)cc2)c2ccccn2)CC1.O=S(=O)(O)c1ccccc1 (stereo unspecified),NF-kB SEAP reporter activity,RAW-Dual [2]; [6],1.08
same,NF-kB SEAP reporter activity,RAW-Dual [2]; [7],1.03
N#CC1CC2CC2N1C(=O)C(N)C12CC3CC(CC(O)(C3)C1)C2.O (stereo unspecified),NF-kB SEAP reporter activity,RAW-Dual [2]; [7],1.19
N#CC1CC2CC2N1C(=O)C(N)C12CC3CC(CC(O)(C3)C1)C2.O (stereo unspecified) (library stock concentration (final ~1000-fold dilution): 10 mM),NF-kB SEAP reporter activity,RAW-Dual [1]; agonist: LPS (TLR4) 0.1 ug/mL,1.27
same,NF-kB SEAP reporter activity,RAW-Dual [1]; [3],1.44
same,NF-kB SEAP reporter activity,RAW-Dual [1]; [4],1.71
same,NF-kB SEAP reporter activity,RAW-Dual [1]; [5],1.75
N#Cc1ncccn1,NF-kB SEAP reporter activity,"RAW-Dual [2]; library stock concentration (final ~1000-fold dilution): 2 mM, agonist: Imiquimod (TLR7) […]",1
same,NF-kB SEAP reporter activity,"RAW-Dual [2]; library stock concentration (final ~1000-fold dilution): 2 mM, agonist: MPLA (TLR4) […]",1
O=C(O)c1ccc(O)c2ncccc12 (library stock concentration (final ~1000-fold dilution): 10 mM),NF-kB SEAP reporter activity,RAW-Dual [1]; agonist: LPS (TLR4) 0.1 ug/mL,1.21
same,NF-kB SEAP reporter activity,RAW-Dual [1]; [3],1.04
same,NF-kB SEAP reporter activity,RAW-Dual [1]; [4],0.998
same,NF-kB SEAP reporter activity,RAW-Dual [1]; [5],1.4
O=C(O)c1ccc(O)c2ncccc12,NF-kB SEAP reporter activity,RAW-Dual [2]; [6],1.05
same,NF-kB SEAP reporter activity,RAW-Dual [2]; [7],1.03
O.c1cnc2c(c1)ccc1cccnc12,NF-kB SEAP reporter activity,RAW-Dual [2]; [6],2.78
same,NF-kB SEAP reporter activity,RAW-Dual [2]; [7],2.1
N#Cc1ncccn1 (library stock concentration (final ~1000-fold dilution): 2 mM),NF-kB SEAP reporter activity,RAW-Dual [1]; agonist: LPS (TLR4) 0.1 ug/mL,1.32
same,NF-kB SEAP reporter activity,RAW-Dual [1]; [3],1.02
same,NF-kB SEAP reporter activity,RAW-Dual [1]; [4],1.09
same,NF-kB SEAP reporter activity,RAW-Dual [1]; [5],1.05
O.c1cnc2c(c1)ccc1cccnc12 (library stock concentration (final ~1000-fold dilution): 10 mM),NF-kB SEAP reporter activity,RAW-Dual [1]; agonist: LPS (TLR4) 0.1 ug/mL,2.48
same,NF-kB SEAP reporter activity,RAW-Dual [1]; [3],1.17
same,NF-kB SEAP reporter activity,RAW-Dual [1]; [4],1.44
same,NF-kB SEAP reporter activity,RAW-Dual [1]; [5],2.06
CCn1cc(C(=O)O)c(=O)c2cc(F)c(N3CCN(C)CC3)cc21.CS(=O)(=O)O.O.O,NF-kB SEAP reporter activity,RAW-Dual [2]; [6],0.752
same,NF-kB SEAP reporter activity,RAW-Dual [2]; [7],0.814
CCn1cc(C(=O)O)c(=O)c2cc(F)c(N3CCN(C)CC3)cc21.CS(=O)(=O)O.O.O (library stock concentration (final ~1000-fold dilution): 10 mM),NF-kB SEAP reporter activity,RAW-Dual [1]; agonist: LPS (TLR4) 0.1 ug/mL,1.38
same,NF-kB SEAP reporter activity,RAW-Dual [1]; [3],0.867
same,NF-kB SEAP reporter activity,RAW-Dual [1]; [4],1.01
same,NF-kB SEAP reporter activity,RAW-Dual [1]; [5],1.01
Cl.Cl.OC(CN1CCN(c2cccc(Cl)c2)CC1)C(c1ccccc1)c1ccccc1 (stereo unspecified),NF-kB SEAP reporter activity,RAW-Dual [2]; [6],1.33
same,NF-kB SEAP reporter activity,RAW-Dual [2]; [7],1.04
Cl.Cl.OC(CN1CCN(c2cccc(Cl)c2)CC1)C(c1ccccc1)c1ccccc1 (stereo unspecified) (library stock concentration (final ~1000-fold dilution): 10 mM),NF-kB SEAP reporter activity,RAW-Dual [1]; agonist: LPS (TLR4) 0.1 ug/mL,0.841
same,NF-kB SEAP reporter activity,RAW-Dual [1]; [3],1.02
same,NF-kB SEAP reporter activity,RAW-Dual [1]; [4],0.761
same,NF-kB SEAP reporter activity,RAW-Dual [1]; [5],0.956
CC(=O)OC1CC2CCC3C(CCC4(C)C3CC([N+]3(C)CCCCC3)C4OC(C)=O)C2(C)CC1N1CCCCC1 (stereo unspecified),NF-kB SEAP reporter activity,RAW-Dual [2]; [6],0.939
same,NF-kB SEAP reporter activity,RAW-Dual [2]; [7],0.965
CC(=O)OC1CC2CCC3C(CCC4(C)C3CC([N+]3(C)CCCCC3)C4OC(C)=O)C2(C)CC1N1CCCCC1 (stereo unspecified) (library stock concentration (final ~1000-fold dilution): 10 mM),NF-kB SEAP reporter activity,RAW-Dual [1]; agonist: LPS (TLR4) 0.1 ug/mL,1.04
same,NF-kB SEAP reporter activity,RAW-Dual [1]; [3],1.02
same,NF-kB SEAP reporter activity,RAW-Dual [1]; [4],0.945
same,NF-kB SEAP reporter activity,RAW-Dual [1]; [5],1.01
CCOC(=O)/C=C/c1ccc(O)c(O)c1 (library stock concentration (final ~1000-fold dilution): 10 mM),NF-kB SEAP reporter activity,RAW-Dual [1]; agonist: LPS (TLR4) 0.1 ug/mL,0.633 and 0.814
same,NF-kB SEAP reporter activity,RAW-Dual [1]; [3],0.407 and 0.651
same,NF-kB SEAP reporter activity,RAW-Dual [1]; [4],0.658 and 0.524
same,NF-kB SEAP reporter activity,RAW-Dual [1]; [5],0.563 and 0.481
NS(=O)(=O)NCCNc1nonc1C(=Nc1ccc(F)c(Br)c1)NO,NF-kB SEAP reporter activity,RAW-Dual [2]; [6],0.862
same,NF-kB SEAP reporter activity,RAW-Dual [2]; [7],0.907
NS(=O)(=O)NCCNc1nonc1C(=Nc1ccc(F)c(Br)c1)NO (library stock concentration (final ~1000-fold dilution): 10 mM),NF-kB SEAP reporter activity,RAW-Dual [1]; agonist: LPS (TLR4) 0.1 ug/mL,1.01
same,NF-kB SEAP reporter activity,RAW-Dual [1]; [3],0.936
same,NF-kB SEAP reporter activity,RAW-Dual [1]; [4],0.922
same,NF-kB SEAP reporter activity,RAW-Dual [1]; [5],0.961
CCCC(=O)Nc1ccc(OCC(O)CNC(C)C)c(C(C)=O)c1.Cl (stereo unspecified),NF-kB SEAP reporter activity,RAW-Dual [2]; [6],1
same,NF-kB SEAP reporter activity,RAW-Dual [2]; [7],1.08
CC(C)(C)NCC(O)COc1cccc2c1CCC(=O)N2.Cl (stereo unspecified) (library stock concentration (final ~1000-fold dilution): 10 mM),NF-kB SEAP reporter activity,RAW-Dual [1]; agonist: LPS (TLR4) 0.1 ug/mL,1.11
same,NF-kB SEAP reporter activity,RAW-Dual [1]; [3],1.05
same,NF-kB SEAP reporter activity,RAW-Dual [1]; [4],1.04
same,NF-kB SEAP reporter activity,RAW-Dual [1]; [5],1.11
